In PubChem BioAssay AID1671202 (University of Kansas High Throughput Screening Laboratory, 2021):
Out of some 190,000 compounds screened, about 6,900 (3.6%) were called active. Cut-off read from the data, not from the text of the source: active = inhibition above about 50%; inactive = the rest. What follows is part of a selection rich in actives, with near analogues and random picks from the rest.

Each compound was assayed against Huntingtin (Homo sapiens) (UniProt P42858) (assay: mutant huntingtin-calmodulin interaction inhibitors – biochemical, AlphaScreen, primary screen (AID 1671202;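 note: 0% = both proteins with DMSO and 100% = one protein alone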)). Settings: AlphaScreen His-mHTT/GST-CaM binding, luminescence; at 15 µM, hits give high values.
Sequence of Huntingtin (Homo sapiens) (P42858 whole entry, looked up, stated change not applied): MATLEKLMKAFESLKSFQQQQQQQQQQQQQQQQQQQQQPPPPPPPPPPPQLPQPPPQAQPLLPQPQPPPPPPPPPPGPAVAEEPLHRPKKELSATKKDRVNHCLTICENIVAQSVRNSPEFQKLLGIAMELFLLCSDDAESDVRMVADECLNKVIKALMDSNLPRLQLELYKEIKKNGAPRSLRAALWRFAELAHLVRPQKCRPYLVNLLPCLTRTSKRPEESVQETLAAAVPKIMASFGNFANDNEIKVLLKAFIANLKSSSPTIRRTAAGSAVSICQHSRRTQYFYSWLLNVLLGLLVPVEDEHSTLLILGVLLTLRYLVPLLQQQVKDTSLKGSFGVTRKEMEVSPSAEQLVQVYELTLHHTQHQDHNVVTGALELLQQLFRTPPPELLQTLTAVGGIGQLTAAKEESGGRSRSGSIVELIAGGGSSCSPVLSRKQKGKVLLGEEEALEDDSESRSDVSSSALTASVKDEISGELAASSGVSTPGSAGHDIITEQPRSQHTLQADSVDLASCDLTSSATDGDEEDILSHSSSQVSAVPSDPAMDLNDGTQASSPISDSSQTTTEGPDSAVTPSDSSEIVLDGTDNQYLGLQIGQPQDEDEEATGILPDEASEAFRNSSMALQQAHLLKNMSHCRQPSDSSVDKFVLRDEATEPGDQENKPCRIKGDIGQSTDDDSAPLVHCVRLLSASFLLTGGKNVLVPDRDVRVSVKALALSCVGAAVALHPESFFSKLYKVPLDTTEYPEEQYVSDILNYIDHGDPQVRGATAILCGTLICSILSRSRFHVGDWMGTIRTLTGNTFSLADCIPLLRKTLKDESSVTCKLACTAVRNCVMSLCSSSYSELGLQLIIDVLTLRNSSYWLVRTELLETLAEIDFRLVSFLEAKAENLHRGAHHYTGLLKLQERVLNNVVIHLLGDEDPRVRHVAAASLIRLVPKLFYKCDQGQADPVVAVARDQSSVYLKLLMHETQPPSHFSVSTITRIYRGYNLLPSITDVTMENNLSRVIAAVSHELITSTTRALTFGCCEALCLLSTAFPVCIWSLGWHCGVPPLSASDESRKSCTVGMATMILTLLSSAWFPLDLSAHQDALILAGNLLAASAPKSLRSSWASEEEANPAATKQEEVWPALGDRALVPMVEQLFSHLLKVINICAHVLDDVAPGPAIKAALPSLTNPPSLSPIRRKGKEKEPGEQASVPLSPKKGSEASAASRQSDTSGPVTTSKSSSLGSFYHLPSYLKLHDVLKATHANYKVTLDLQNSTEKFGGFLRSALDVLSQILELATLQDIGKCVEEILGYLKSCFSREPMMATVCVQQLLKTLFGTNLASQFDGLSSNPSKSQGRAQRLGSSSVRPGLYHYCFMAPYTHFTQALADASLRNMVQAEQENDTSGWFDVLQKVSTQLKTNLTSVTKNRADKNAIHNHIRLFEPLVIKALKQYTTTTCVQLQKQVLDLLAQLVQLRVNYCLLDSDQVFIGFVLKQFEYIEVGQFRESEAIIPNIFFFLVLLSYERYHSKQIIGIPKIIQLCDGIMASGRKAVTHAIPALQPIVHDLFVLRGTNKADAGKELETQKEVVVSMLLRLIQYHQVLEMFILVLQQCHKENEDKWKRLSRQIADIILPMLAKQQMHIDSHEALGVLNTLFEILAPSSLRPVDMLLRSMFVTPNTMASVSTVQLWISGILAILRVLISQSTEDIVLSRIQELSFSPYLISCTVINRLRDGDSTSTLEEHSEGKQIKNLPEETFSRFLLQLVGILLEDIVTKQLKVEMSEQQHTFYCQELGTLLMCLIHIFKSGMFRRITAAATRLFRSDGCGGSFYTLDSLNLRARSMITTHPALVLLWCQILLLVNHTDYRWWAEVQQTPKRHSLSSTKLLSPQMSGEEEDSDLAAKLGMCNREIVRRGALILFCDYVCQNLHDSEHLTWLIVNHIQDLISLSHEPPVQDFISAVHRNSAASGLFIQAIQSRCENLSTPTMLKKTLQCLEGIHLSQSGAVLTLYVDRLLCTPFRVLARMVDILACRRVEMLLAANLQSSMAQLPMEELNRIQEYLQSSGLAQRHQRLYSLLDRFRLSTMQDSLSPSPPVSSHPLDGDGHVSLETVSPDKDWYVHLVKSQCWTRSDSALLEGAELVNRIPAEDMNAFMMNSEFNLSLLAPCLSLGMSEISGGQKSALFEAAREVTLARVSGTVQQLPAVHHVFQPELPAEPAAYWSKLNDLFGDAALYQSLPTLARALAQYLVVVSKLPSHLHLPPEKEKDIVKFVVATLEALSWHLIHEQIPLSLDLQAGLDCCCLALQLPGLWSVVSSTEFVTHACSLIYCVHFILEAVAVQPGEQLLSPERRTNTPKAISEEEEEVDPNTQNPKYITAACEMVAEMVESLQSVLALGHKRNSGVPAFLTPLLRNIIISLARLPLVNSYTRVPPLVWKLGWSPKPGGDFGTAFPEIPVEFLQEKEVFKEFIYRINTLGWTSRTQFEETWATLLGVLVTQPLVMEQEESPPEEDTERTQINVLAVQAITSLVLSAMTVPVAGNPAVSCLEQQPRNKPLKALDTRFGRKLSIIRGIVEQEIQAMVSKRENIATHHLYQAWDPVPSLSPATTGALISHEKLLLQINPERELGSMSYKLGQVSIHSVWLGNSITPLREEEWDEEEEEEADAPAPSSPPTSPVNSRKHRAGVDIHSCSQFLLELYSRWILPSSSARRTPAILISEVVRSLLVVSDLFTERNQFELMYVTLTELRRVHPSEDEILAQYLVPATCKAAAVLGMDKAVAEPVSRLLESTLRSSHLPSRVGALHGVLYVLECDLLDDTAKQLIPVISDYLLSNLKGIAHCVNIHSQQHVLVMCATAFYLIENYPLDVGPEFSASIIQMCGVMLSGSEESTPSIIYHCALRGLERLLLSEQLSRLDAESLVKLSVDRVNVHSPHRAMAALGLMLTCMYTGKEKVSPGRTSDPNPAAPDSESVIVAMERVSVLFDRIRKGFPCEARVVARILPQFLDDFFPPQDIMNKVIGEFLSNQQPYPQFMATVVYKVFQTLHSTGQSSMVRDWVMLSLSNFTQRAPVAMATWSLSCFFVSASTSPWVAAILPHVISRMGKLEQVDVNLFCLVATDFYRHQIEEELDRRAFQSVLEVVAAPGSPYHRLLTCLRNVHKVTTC

SMILES	inhibition
O=C(/C=C/c1ccc(Cl)cc1)Nc1cc2ccccc2oc1=O	0% (inactive)
COc1ccc(-c2csc(/C(C#N)=C/Nc3cccc([N+](=O)[O-])c3)n2)cc1	-1% (inactive)
COc1ccc2c(c1)c(=O)oc1c(C)c(OCc3ccc(C(=O)O)o3)ccc12	4% (inactive)
O=c1[nH]c(/C=C/c2cccc(Br)c2)nc2ccccc12	-5.1% (inactive)
CCc1ccc(OCC(O)CN2CCN(c3ccc(F)cc3)CC2)cc1 (stereo unspecified)	15.9% (inactive)
COc1ccc(C2C3C(=O)N(c4ccc([N+](=O)[O-])cc4)C(=O)C3N3CCCN23)cc1 (stereo unspecified)	-1% (inactive)
CCOC(=O)C(C)Oc1ccc2c(c1)OC(=Cc1ccc(OC)cc1)C2=O (stereo unspecified)	-21.4% (inactive)
CC(=O)N1CCc2[nH]c3ccc(C(=O)NC4CCCCC4)cc3c2C1	9.6% (inactive)
O=C(C=Cc1ccco1)NCC1COC2(CCCCC2)O1 (stereo unspecified)	-5.5% (inactive)
Cc1ccc(S(=O)(=O)N2CCCC(C)(C(=O)NCc3ccccc3C)C2)cc1 (stereo unspecified)	13% (inactive)
O=C(c1ccc(C(F)(F)F)cc1)N1CCN(c2nc(CN3CCCC3)cs2)CC1	1.28% (inactive)
COc1ccc(C2C(C(=O)Nc3ccc(Cl)cc3)=C(C)Nc3nnnn32)cc1 (stereo unspecified)	23% (inactive)
O=C(NCCN1CCOCC1)Nc1cccc(Cl)c1	-4% (inactive)
Cc1nc(N=C(N)N)nc2c(C)cccc12	25.3% (inactive)
O=C1CC(c2ccc(Cl)cc2)CC2=C1C(c1ccsc1)Nc1ccccc1N2 (stereo unspecified)	4% (inactive)
COCCn1ccc2c(OCC(=O)Nc3cccc([N+](=O)[O-])c3)cccc2c1=O	-19% (inactive)
O=c1[nH]c(SCc2ccccc2)nnc1-c1ccccc1	-3% (inactive)
CC(C)Nc1nc(-c2ccccc2O)nc2ccccc12	-13.2% (inactive)
O=C1c2ccccc2C(=O)c2c1ccc(Cl)c2NC(=O)C(F)(F)F	18% (inactive)
CC1(C)CC(=O)C2=C(C1)Nc1ccccc1NC2c1ccc(Br)cc1 (stereo unspecified)	3.9% (inactive)
COc1ccc(-c2nnc(N3CCC(C(=O)NC4CCCCC4)CC3)o2)cc1	7.1% (inactive)
NS(=O)(=O)c1ccc(NC(=O)Cc2csc(Nc3ccccn3)n2)cc1	33.1% (inactive)
CCN1CCN(c2ncc3c(n2)CCN(Cc2ccccc2Cl)C3)CC1	39% (inactive)

SMILES	inhibition
Cc1ccc(C)c(NC(=O)N2CCc3c(c(COCc4cccc(F)c4)nn3C)C2)c1	23.8% (inactive)
CCCC1c2cccn2CCN1C(=O)Nc1ccccc1C (stereo unspecified)	6.33% (inactive)
COc1cccc(C=C2Oc3c(ccc4c3CN(Cc3cc(OC)c(OC)c(OC)c3)CO4)C2=O)c1	56.5% (active)
COc1ccc(C(CCN2CCOCC2)c2c(OC)cc(OC)c3c2OC(=O)CC3c2ccc(OC)cc2)cc1 (stereo unspecified)	71.6% (active)
O=C1c2ccccc2C(=O)N1CN(C(=O)c1ccc([N+](=O)[O-])cc1)c1ccc(F)cc1	1% (inactive)
COc1ccc(-c2noc(C3CCN(CC(=O)Nc4ccc(C)c(F)c4)CC3)n2)cc1	-6.73% (inactive)
O[C@H]1C[C@H](c2ccc(Cl)cc2)N(Cc2cccs2)C[C@@H]1n1cc(C2CC2)nn1	100% (active)
Cn1nc(COc2ccccc2)c2c1CCN(C(=O)Nc1ccccc1F)C2	16.9% (inactive)
O=C1C2C3C=CC(C3)C2C(=O)N1c1ccc(Nc2ccc3c(c2)CCC3)c([N+](=O)[O-])c1 (stereo unspecified)	74% (active)
CC(C)C(=O)Oc1ccc2c(c1)OC(=Cc1ccco1)C2=O	42.1% (inactive)
Cn1nc(COc2ccccc2)c2c1CCN(C(=O)Nc1ccc(F)cc1F)C2	22.3% (inactive)
COCCN=C1Nc2ccccc2NC12CCCN(C(=O)CSc1ccccc1)C2 (stereo unspecified)	76.2% (active)
O=S(=O)(Nc1ccc(Cl)cc1F)c1c[nH]c2ncccc12	71.8% (active)
CC1CCCN(C(=O)c2ccc(-c3ccsc3)nc2)C1 (stereo unspecified)	-3.7% (inactive)
O=C(c1ccc(-c2ccsc2)nc1)N1CCOCC1	-3.2% (inactive)
Cc1ccccc1NC(NC(=O)c1cccc([N+](=O)[O-])c1)C(Cl)(Cl)Cl (stereo unspecified)	48% (inactive)
COc1ccc(C(=O)N2CCOC(COc3ccc(C)cc3)C2)cc1 (stereo unspecified)	4.7% (inactive)
O=C(NCc1ccc(F)cc1)C1CCN(c2cnn(Cc3ccccc3)c(=O)c2)CC1	2.29% (inactive)
COc1ccc([C@H]2C[C@@H](n3cc(COC(=O)c4ccccc4)nn3)[C@H](O)CN2C(=O)c2cccs2)cc1	23.6% (inactive)
COCCNC(=O)Nc1nc(-c2ccccn2)cs1	95.6% (active)
O=C(c1ccncc1)N1N=C(c2ccc(Cl)cc2)CC1(O)C(F)(F)F (stereo unspecified)	58% (active)
O=C1c2ccccc2C(=O)c2c(NC3CCCCC3)cccc21	73% (active)
Cc1ccc(N2CCC(C(=O)NCc3ccc(F)cc3)C2=O)cc1Cl (stereo unspecified)	-0.5% (inactive)
